# Reference: PubChem BioAssay AID431 (Sanford-Burnham Center for Chemical Genomics, 2006)
# Hit rate of the full screen: of about 63,000 compounds, about 1,100 (1.7%) were called active.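 Rule for the calls: active = compounds whose percent cytotoxicity in the single-dose primary screen, scaled between solvent and toxic-drug controls, exceeds 50; inactive = the rest.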 For the sample, actives were picked, then their nearest neighbours and some compounds at random. Entries with a potency or affinity are not part of this list.
# Assay: viability loss of HPDE-C7K cells – cell-based, fluorescence, HTS, primary screen (AID 431);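 note: 0% = DMSO solvent wells and 100% = doxorubicin-treated wells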
# Settings: HPDE-C7K KRASV12 cells, Alamar Blue viability, 48 h; at 10 µM; active compounds read high
row,Compound,cytotoxicity
1,NC(=O)c1c(NC(=O)c2cccs2)sc2c1CCCCCC2,57.6% (active)
2,COC(=O)Nc1ccc(Oc2ccccc2)cc1,-4.1% (inactive)
3,Cn1c(=O)c2c(SCc3ccccn3)nc(-c3ccccc3)nc2n(C)c1=O,6.7% (inactive)
4,O=C(CC1CCCCC1)c1c(O)c2ccccc2oc1=O,59.2% (active)
5,COc1ccc2c(c1)c(=O)cc(C)n2CC(=O)NCc1ccco1,6.1% (inactive)
6,Cc1ccc2nc(Nc3nc(C)cc(C(F)(F)F)n3)nc(C)c2c1,-18.7% (inactive)
7,O=C(c1ccco1)N1CCN(C(=O)N2c3ccccc3Sc3ccccc32)CC1,74.4% (active)
8,Cc1cccc(OCC(O)Cn2c(NCCCOC(C)C)nc3c2c(=O)[nH]c(=O)n3C)c1 (stereo unspecified),-8% (inactive)
9,Cc1nnc(SCC(=O)NCc2cccs2)n1-c1ccccc1,-5.1% (inactive)
10,CCCCOC(=O)CSC1=C(C#N)C(c2ccc3c(c2)OCO3)CC(=O)N1 (stereo unspecified),21.6% (inactive)
11,CCOC(=O)c1cc2c(ccn2C)n1CC(=O)N1CCN(c2ccc(F)cc2)CC1,-18.9% (inactive)
12,Cc1c(C(=O)OCCOC(C)C)[nH]c2c1C(=O)CC(c1ccco1)C2 (stereo unspecified),68.1% (active)
13,N#CC1=C(N)NC(SCC(=O)Nc2ccccc2)=C(C#N)C12CCCC2,0.4% (inactive)
14,Cc1cc(C)n(-c2nc3nonc3nc2-n2nc(C)cc2C)n1,-2.4% (inactive)
15,CCC(NC(=O)Nc1nccs1)(C(F)(F)F)C(F)(F)F,-11.8% (inactive)
16,CCC(NC(=O)OC(C)(C)C)C(=O)Oc1ccc2c3c(c(=O)oc2c1)CCC3 (stereo unspecified),-7.2% (inactive)
17,Cc1ccc(CCNc2ccccc2)c[n+]1[O-],-10.6% (inactive)
18,CC1(C)CC(n2c(NCCO)nc3c(c2=O)C2(CCCC2)Cc2ccccc2-3)CCO1 (stereo unspecified),64.4% (active)
19,CCCc1nc(NCc2ccco2)c(C#N)c2c1COC(C)(C)C2,1.1% (inactive)
20,COc1ccccc1N1CCN(C(=O)c2ccc(NC(C)=O)cc2)CC1,-1.4% (inactive)
21,O=C(CSc1nnc(CCc2nc3ccccc3[nH]2)n1-c1ccccc1)NCc1ccco1,-22.8% (inactive)
22,Cn1c2c(c(=O)n(C)c1=O)CN(Cc1ccc3c(c1)OCO3)CN2,4.8% (inactive)

row,Compound,cytotoxicity
1,COc1nc(-c2ccccc2)cc(C(F)(F)F)n1,-0.7% (inactive)
2,Cn1c(C(=O)OCC(=O)NCc2cccs2)cc2sccc21,-3.4% (inactive)
3,COc1ccccc1N1CCN(CC(O)COc2cccc3ccccc23)CC1 (stereo unspecified),51.3% (active)
4,CCOC(=O)Cc1nnc2c(Nc3ccc(C)cc3)nc3nonc3n12,-14% (inactive)
5,CC(=O)c1cccc(NC(=O)c2cc(C(C)C)on2)c1,-17.2% (inactive)
6,CC(C)(C)N1C(=O)Cc2c1nc(N)c1c(N)nc(N3CCCCC3CO)c(C#N)c21 (stereo unspecified),59.9% (active)
7,Cc1ccc(S(=O)(=O)Cn2nnnc2C(C(C)C)N2CCN(C(=O)c3ccco3)CC2)cc1 (stereo unspecified),-8.7% (inactive)
8,CCN1CCN(c2ncc3c(n2)CC(c2ccc(OC)c(OC)c2)CC3=O)CC1 (stereo unspecified),14.6% (inactive)
9,C/C(Cl)=C/Cn1c(NCCN(C)C)nc2c1c(=O)n(C)c(=O)n2C,10.3% (inactive)
10,COc1ccccc1OCCNC(=O)c1cccs1,-0.7% (inactive)
11,CCOc1ccc(N2C(=O)c3ccc(C(=O)OCc4c(C)noc4C)cc3C2=O)cc1,-4.2% (inactive)
12,CC1(C)CNC(=O)c2sc(NC(=O)CN3CCOCC3)nc2C1,0.1% (inactive)
13,COc1ccccc1N(CC(=O)N1CCCCCC1)S(C)(=O)=O,-11.5% (inactive)
14,CC(C)=C1C2C=CC1C(C(=O)Nc1cc(C)ccc1C)C2C(=O)O (stereo unspecified),-14.9% (inactive)
15,CCCCCCOC(=O)C1=C(C)NC(=O)NC1c1ccc(O)cc1 (stereo unspecified),-1.4% (inactive)
16,COc1ccccc1-n1cnc2cc(NCc3ccco3)ccc21,66.4% (active)
17,CC(=O)N1CCN(c2ccc(Nc3nc(C)nc4c3oc3ccccc34)cc2)CC1,-3.4% (inactive)
18,CCOc1ccc(C2C3=C(CCCC3=O)Nc3nc(C(F)(F)F)nn32)cc1OC (stereo unspecified),1.4% (inactive)
19,CCOc1ccc(-c2n[nH]c(C)c2-c2ccccc2OC)c(O)c1,-3.5% (inactive)
20,O=C(CN(C1CCCCC1)S(=O)(=O)c1ccc(Cl)cc1)NCc1cccnc1,-28.1% (inactive)
21,COc1ccc(C2=CC(c3c(C)nn(-c4ccccc4)c3Cl)n3nnnc3N2)cc1OC (stereo unspecified),84.4% (active)
22,Cc1ccc(Cl)cc1N(CC(=O)NC1CCCCC1)S(C)(=O)=O,-5.9% (inactive)

row,Compound,cytotoxicity
1,CC1=C(C#N)C(C)C2=C(CC(C)(C)CC2=O)N1 (stereo unspecified),-3.6% (inactive)
2,CN(C)CCCNc1ncnc2c1cnn2-c1ccccc1,0.7% (inactive)
3,CCc1nnc(NC(=O)CSc2nnc(CSc3nc(C)cc(C)n3)n2C)s1,10.6% (inactive)
4,O=C(CSc1nnc(-c2ccco2)o1)N1CCOCC1,-5.8% (inactive)
5,COCCNC(=O)c1ccc(NS(C)(=O)=O)cc1,-8% (inactive)
6,Clc1ccc(-c2noc(CN3CCCC3)n2)cc1,-4.3% (inactive)
7,Cc1ccc(C)c(NC(=O)CN(C)S(=O)(=O)c2ccc(F)cc2)c1,-4.8% (inactive)
8,COC(=O)c1sc(Nc2ccccc2)nc1C,0.2% (inactive)
9,CCn1c(Cc2ccccc2)nnc1SCC(=O)Nc1nc2ccccc2s1,8.8% (inactive)
10,COc1ccc(CCNC(=O)C2CCN(S(=O)(=O)c3cc(OC)ccc3OC)CC2)cc1,2.3% (inactive)
11,COc1cccc(N2CC(O)=C(c3nc4ccccc4c(=O)[nH]3)C2=N)c1,28% (inactive)
12,COc1ccc(C(=O)CCN2CCCCCC2)cc1,-7.8% (inactive)
13,CCOC(=O)c1ccc(NC(=O)CCC(=O)OC)cc1,0% (inactive)
14,C/C(N)=C(/C#N)C(=O)CSc1nc2cc(Cl)ccc2s1,12% (inactive)
15,Clc1ccc(Cn2ncc3c(NCc4ccco4)ncnc32)c(Cl)c1,60.9% (active)
16,c1cc2c(cc1Nc1nc(-c3ccc4c(c3)OCO4)cs1)OCCO2,56.7% (active)
17,Cc1ccc2[nH]c3c(c2c1)CN(C(=O)CN1CCN(c2ccccc2F)CC1)CC3,22.5% (inactive)
18,CCC(CC)C(=O)Nc1cccc(C(=O)NCc2ccco2)c1,-2.1% (inactive)
19,C=CCn1cnc2c(c1=O)c1nc3ccccc3nc1n2/N=C/c1cccc(OC)c1OC,59.6% (active)
20,COc1ccc(C(C)=O)cc1COC(=O)c1c(C)noc1C,18.5% (inactive)
21,CCN(CC)c1ccc(NC(=O)Nc2cccc(C(C)=O)c2)cc1,16.4% (inactive)
22,Cn1c(=O)[nH]c(=O)c2c1nc(CN1CCN(c3cccc(Cl)c3)CC1)n2Cc1ccccc1Cl,2.2% (inactive)

row,Compound,cytotoxicity
1,O=C(O)Cn1cccc1C(=O)c1ccccc1,-0.1% (inactive)
2,CCOc1ccc(NS(=O)(=O)c2cc(Cl)ccc2OC)cc1,-5.4% (inactive)
3,CCN1CCN(c2ncc(C(=O)Nc3cc(Cl)c(OC)cc3OC)c3ccccc23)CC1,11.7% (inactive)
4,Cc1c(NC(=O)c2ccc(=O)oc2)c(=O)n(-c2ccccc2)n1C,-10.4% (inactive)
5,COC(=O)c1cccc(NC(=O)CSc2nnc(COc3cccc(C)c3)n2C)c1,-15.1% (inactive)
6,COC(=O)c1ccc(N=c2sc(C(=O)OC)cc(=O)n2C)cc1,-16.7% (inactive)
7,COc1cc(C2c3c(n[nH]c3C)C(=O)N2c2ccc(Br)cc2)ccc1O (stereo unspecified),37.4% (inactive)
8,COc1cccc(-c2nc(N3CCCCC3)c3ccccc3n2)c1O,-18.8% (inactive)
9,COc1ccccc1N1C(=O)C2C3C=CC(C3)C2(C)C1=O (stereo unspecified),-3.4% (inactive)
10,CCOc1ccccc1OCC(=O)Nc1ccc(S(=O)(=O)N(C)C)cc1,3.1% (inactive)
11,Nc1ncnc2c1ncn2[C@@H]1O[C@H](CO)[C@@H](O)[C@H]1O,-17.3% (inactive)
12,c1ccc(-c2nc3ccccc3nc2-c2ccccn2)nc1,13.9% (inactive)
13,Cc1cc2c(=O)n(Cc3ccco3)c(SCC(=O)NCc3ccco3)nc2s1,-12.9% (inactive)
14,CCC(C)(C)NC(=O)C(c1cccn1C)N(Cc1ccccc1)C(=O)Cn1nnc2ccccc21 (stereo unspecified),-4.3% (inactive)
15,O=C(c1ccncc1)N1CCN(C(=O)c2ccncc2)CC1,-16.4% (inactive)
16,O=c1c2ccccc2nc(SCc2ccccc2)n1Cc1ccco1,-7% (inactive)
17,COCCNC(=O)c1c(N)n(CCCn2ccnc2)c2nc3ccccc3nc12,6.1% (inactive)
18,O=C1NCC2=C1C(c1ccc(Br)cc1)Nc1ccccc1N2 (stereo unspecified),-0.1% (inactive)
19,C=CCn1c2ccccc2c2nnc(SCN3C(=O)c4ccccc4C3=O)nc21,7.6% (inactive)
20,CS(=O)(=O)Nc1cccc2cccnc12,14.8% (inactive)
21,CCCCCC(=O)Nc1cccc(-c2nc3ncccc3o2)c1,-7% (inactive)
22,CCOC(=O)C(CCC#N)(CCC#N)C(=O)OCC,-1.4% (inactive)

row,Compound,cytotoxicity
1,O=C(NCc1ccccn1)c1cn(CCc2ccccc2)nn1,-5% (inactive)
2,CCOC(=O)N1CCC(NC(=O)C2CCC(CNS(=O)(=O)c3ccc(OC)cc3)CC2)CC1 (stereo unspecified),0.5% (inactive)
3,CCOc1cc(C)c(Cl)cc1S(=O)(=O)n1cnc2ccccc21,7.1% (inactive)
4,O=C(c1ccc(COc2ccc(Cl)cc2)o1)N1CCN(Cc2ccc3c(c2)OCO3)CC1,94.8% (active)
5,O=C(Nc1ccc(-c2noc(-c3cccs3)n2)cc1)c1cccnc1,52.5% (active)
6,Cc1occc1C(=O)Nc1cccc(C(=O)NCc2ccccc2)c1,-17.7% (inactive)
7,COc1ccc(-c2cc(-c3cc(F)ccc3O)[nH]n2)cc1OC,8.8% (inactive)
8,CCOC(=O)c1[nH]c(C)c(C(=O)Nc2cc(Cl)ccc2C)c1C,55% (active)
9,CNCCCN1c2ccccc2CCc2ccccc21,17.5% (inactive)
10,Nc1cc(N)nc(SCCOc2ccccc2F)n1,-15.6% (inactive)
11,CCN(CCNC(=O)C1CCN(S(C)(=O)=O)CC1)c1ccccc1,-4.7% (inactive)
12,N#C/C(=C(/O)COC(=O)c1ccc2c(c1)OCCO2)c1nc2ccccc2[nH]1,17.6% (inactive)
13,Nc1c(C(=O)NCCN2CCOCC2)c2nc3ccccc3nc2n1-c1ccc2c(c1)OCO2,-10.7% (inactive)
14,CN(C)c1nc(SCCOC(=O)Nc2ccccc2)nc(N(C)C)n1,16.1% (inactive)
15,O=c1[nH]nc2c3ccccc3cnn12,-22% (inactive)
16,N#CC(C(=O)NCc1ccccc1)c1nc2ccccc2nc1N1CCCC1 (stereo unspecified),8.4% (inactive)
17,CCOC(=O)C(C)Oc1cccc2c(=O)n(CC(=O)N3CCN(C(=O)OCC)CC3)ccc12 (stereo unspecified),-16.7% (inactive)
18,Cc1cc(NC(=O)c2cc(-c3cccnc3)nc3c(C)c(C)ccc23)no1,8.8% (inactive)
